Values without a mark were called inactive. Calls of active or inactive are those of the source. The call rests on the fitted dose curve; in most records, active means well fitted activation curve with a large enough effect; inconclusive means small, poorly fitted or top-dose-only effect; inactive means no such curve, though single readings can be large or run the other way.
Experiment: Counterscreen for Identifying a Potential Treatment of Ataxia-Telangiectasia: Hit Validation; on activation: 0% is about no effect
Conditions: cell-free AlphaLISA/AlphaScreen artifact counterscreen, PBS only, no cells; series mostly up to 76.9 µM; activation: at the top concentration
Summary of the method: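 Without cells, compounds at up to 76.7 uM final were combined with premixed anti-pKAP1/anti-KAP1 AlphaLISA bead reagents, protease inhibitors and lysis buffer; signal read after 6 hr at 25C to flag assay-platform artifacts.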
Potency means the concentration at half of the fitted maximal effect.

Row | Compound | activation [%] | Potency
1 | COc1ccc(C2NC(=S)NC3=C2N2CCC3CC2)cc1 (stereo not drawn) | -22.3 | 
2 | CC(=O)NNC(=O)CN1C(=O)/C(=C/c2ccccc2)SC1=S | -5.26 | 
3 | CCC(Oc1ccccc1)C(=O)N(C)CC(=O)N(CC(C)C)c1c(N)n(CC(C)C)c(=O)[nH]c1=O (stereo not drawn) | 12.8 | 
4 | Cn1cc(/C=N/NC(N)=S)c2ccccc21 | -17.2 | 
5 | COCCCNC(=O)c1c[nH]c2ccc(S(=O)(=O)N(C)c3ccccc3C)cc2c1=O | -10.8 | 
6 | COc1ccc(Nc2cc3n(c(=O)n2)CCc2cc(OC)c(OC)cc2-3)cc1 | -4.51 | 
7 | CSc1nc(SCC(=O)O)c2c3c(sc2n1)COC(C)(C)C3 | -10.5 | 
8 | Cc1nc(SCC(=O)Nc2cc(C(N)=O)cc(C(N)=O)c2)c2c(C)c(C)sc2n1 |  | 51.9 µM (active)
9 | Nc1nc2ccccc2cc1-c1cccs1 | 17.2 | 
10 | Cc1ccc(C)c(-n2c(SCC(=O)NC(C(=O)O)C(C)C)nnc2-c2cccc(Cl)c2)c1 (stereo not drawn) | 11.5 | 
11 | CCn1nc(C)c(CNC(=O)c2cc(COc3ccc(F)cc3Cl)on2)c1C | -11.3 | 
12 | Fc1cccc(Cl)c1/C=C/c1cnc2ccccc2n1 | -13.1 | 
13 | CCc1oc(C(=O)OC)cc1CSC(=N)N | -1.54 | 
14 | O=C(CNCc1cccs1)Nc1ccc(OC(F)(F)F)cc1 | 0 | 
15 | C[C@H](NC(=O)OC(C)(C)C)C(=O)NCC1CCC(C(=O)N[C@@H](Cc2ccccc2)C(=O)O)CC1 (stereo partly drawn) | -14.8 | 
16 | N=c1ccn(Cc2ccc([N+](=O)[O-])cc2)cc1 | -6.15 | 
17 | CN(C)c1cc(Nc2ccc(O)cc2)c([N+](=O)[O-])c2nonc12 | 9.23 | 
18 | COc1ccc(CNC(=O)CN2C(=O)CSc3ccc(S(=O)(=O)N4CCOCC4)cc32)c(OC)c1 | -11.3 | 

— PubChem BioAssay AID493185 (National Center for Advancing Translational Sciences (NCATS), 2011)
